{
  "source": "the supplement of paper PMC3898565",
  "note": "Counter-ions that a name gives are not always drawn. ± gives the uncertainty stated by the source.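 Further: viable cell number estimated from Alamar Blue fluorescence read at 560/90, part of a single-dose primary screen of an FDA-approved drug library.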",
  "data": [
    {"test_system": "U87", "assay": "cell viability relative to vehicle control; higher = less growth inhibition (less active)", "settings": "10 µM; 72 h", "units": {"cell viability": "%"}, "values": [
      {"smiles": "CC(COc1ccccc1Cc1ccccc1)N1CCCCC1", "note": "(stereo unspecified)", "cell viability": "102.4 ± 0.48"},
      {"smiles": "CN(Cc1cnc2nc(N)nc(N)c2n1)c1ccc(C(=O)N[C@@H](CCC(=O)O)C(=O)O)cc1", "cell viability": "72.9 ± 0.73"},
      {"smiles": "CC[N+](C)(CC)CCOC(=O)C(O)(c1ccccc1)C1CCCCC1", "note": "(stereo unspecified)", "cell viability": "109 ± 1.3"},
      {"smiles": "COc1cc(CNC(=O)CCCC/C=C/C(C)C)ccc1O", "note": "[Capsaicin]", "cell viability": "109 ± 1.5"},
      {"smiles": "O=C1CC[C@@H](C(=O)N2CSC[C@H]2C(=O)O)N1", "cell viability": "99.4 ± 1.6"},
      {"smiles": "Cc1cccc(CCN2CCC(C(=O)c3ccc(NS(C)(=O)=O)cc3)CC2)n1", "cell viability": "102.6 ± 0.96"},
      {"smiles": "NC(N)=NC(=O)c1nc(Cl)c(N)nc1N", "cell viability": "93.54 ± 0.1"},
      {"smiles": "CC(=O)[C@H]1CC[C@H]2[C@@H]3CCC4=CC(=O)CC[C@]4(C)[C@H]3CC[C@]12C", "cell viability": "107 ± 3"},
      {"smiles": "CCCCCNC(=N)N/N=C/c1c[nH]c2ccc(OC)cc12", "cell viability": "108 ± 1.2"},
      {"smiles": "O=[N+]([O-])c1cccc2cn[nH]c12", "cell viability": "107 ± 1.1"},
      {"smiles": "COc1cc(OC)c(C(=O)CCCN2CCCC2)c(OC)c1", "note": "[Buflomedil HCl]", "cell viability": "105 ± 2.7"}
    ]}
  ]
}
